Source: PubChem BioAssay AID602410 (Johns Hopkins Ion Channel Center, 2012)
In all, about 340,000 compounds went through this assay and about 2,800 (0.82%) were called active.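 Rule for the calls: active = B-score under library mean minus 4 SD, starting fluorescence ratio at most library mean plus 5 SD; inactive = the rest.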 Many of the other results were omitted from the sample, so actives are more common in it than they were.

Target: Potassium channel subfamily K member 3 (Homo sapiens) (UniProt O14649)
Assay: human KCNK3 channel inhibitors, primary screen, CHO cells, FluxOR thallium flux, B-score (AID 602410)
Conditions: FluxOR fluorescence, at 10 µM; stronger effect = lower value

Chain of Potassium channel subfamily K member 3 (Homo sapiens) (O14649 whole entry, looked up): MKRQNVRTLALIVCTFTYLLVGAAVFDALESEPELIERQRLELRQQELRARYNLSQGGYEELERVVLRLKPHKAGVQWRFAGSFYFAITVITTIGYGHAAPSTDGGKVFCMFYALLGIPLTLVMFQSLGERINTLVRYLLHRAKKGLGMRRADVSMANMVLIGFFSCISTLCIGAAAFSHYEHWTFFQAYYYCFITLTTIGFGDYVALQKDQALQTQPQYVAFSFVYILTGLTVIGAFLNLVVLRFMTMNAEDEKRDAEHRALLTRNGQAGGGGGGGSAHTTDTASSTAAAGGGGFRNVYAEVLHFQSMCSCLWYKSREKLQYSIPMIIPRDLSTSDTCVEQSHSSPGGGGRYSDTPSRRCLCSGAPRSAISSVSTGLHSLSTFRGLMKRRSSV

B-score, inactive:
O=C(CC(c1ccccc1)c1cc(Cl)ccc1O)NCCN1CCOCC1 (configuration not stated)
COc1cccc(-c2nn(C)c3sc(C(=O)N4CCN(c5ccccc5)CC4)cc23)c1
CCC(C)(C)NC(=O)c1cc([N+](=O)[O-])ccc1N1CCCCC1
CCOC(=O)c1cc(=O)c2ccc(OCc3ccccc3)cc2o1
CCOc1ccc(CCNC(=O)COC(=O)c2ccc(F)c(S(=O)(=O)N3CCOCC3)c2)cc1OCC
Cc1ccc(F)c(NC(=O)CCOc2ccccc2C)c1
COc1ccc(S(=O)(=O)c2c[nH]c(=S)[nH]c2=O)cc1Cl
CSc1nsc(NC(=O)Nc2ccccc2)n1
O=C(CNC(=O)c1ccc(Br)o1)Nc1ccccc1
CCc1ccc(OC(C)C(=O)Nc2ccc(S(=O)(=O)Nc3cc(C)on3)cc2)cc1 (configuration not stated)
O=C(CCl)Nc1ccc(Sc2ccc(NC(=O)CCl)cc2)cc1
CCOC(=O)CNC(=O)CSc1ccc2nnc(-c3cccnc3)n2n1
C=CCNC(=O)C1CC2c3ccccc3C1c1ccccc12 (configuration not stated)
CCOc1ccc(NS(=O)(=O)c2cc(C)c(C)cc2C)cc1
CCCCCCC(O)(CCN1CCCCC1)c1ccccc1 (configuration not stated)
COc1ccc(CNCCCn2cnc3c(OCc4ccccc4)ncnc32)cc1
Cc1nc(CNS(=O)(=O)c2cc([N+](=O)[O-])ccc2C)cs1
O=C(CSc1nnc(-c2ccncc2)n1-c1ccc(Cl)cc1)Nc1ccc(C(=O)O)cc1
CC(C)C(=O)N1CCN(CCN=CC2=C(O)CC(c3ccco3)CC2=O)CC1 (configuration not stated)
Cc1ccc(O)c(CCc2ccccc2)n1
Cc1ccc(SCC(=O)Nc2ccc3c(c2)OCCO3)cc1
CC1COc2ccccc2N1C(=O)c1cccnc1Cl (configuration not stated)
COc1ccc(N2CCN(C(=O)CNC(=O)c3ccc(Br)o3)CC2)cc1
CNS(=O)(=O)c1cccc(C(=O)NCC2CCCCC2)c1
COC(=O)c1ccc(-n2cnc3ccccc32)nc1
CC1CN(CCOc2ccccc2[N+](=O)[O-])CC(C)O1 (configuration not stated)
Cc1cccc(-c2c(NC(=O)c3ccco3)oc3ccc(Cl)cc3c2=O)c1
CCCC(c1nnnn1C(C)(C)C)N1CCN(Cc2ccccc2)CC1 (configuration not stated)
O=C(CCl)N(Cc1cccc([N+](=O)[O-])c1)c1cccc(Cl)c1
O=C(NCCN1CCOCC1)Nc1cccc(Cl)c1
Cc1c(C(=O)NCC2CCCO2)sc2nc(-c3ccccc3)cn12 (configuration not stated)
CCOC(=O)N1CCN(Cc2nc(Cc3cccc(C(F)(F)F)c3)no2)CC1
COc1ccc(CNC(=O)CNC(=O)c2sc3ccccc3c2Cl)cc1OC
Cc1ccc(CN(C)Cc2cc(=O)oc3cc(C)c(Cl)cc23)cc1
O=C1C(Cl)=C(Oc2ccccc2)C(=O)c2ccccc21
CCOC(=O)C1CCCN(C(=O)c2sc3nc(C)nc(N4CCOCC4)c3c2C)C1 (configuration not stated)
S=c1[nH]nc(-c2ccco2)n1/N=C/c1ccc(Br)s1
CN(CCNC(=O)c1cc2c(-c3ccccc3F)nn(C)c2s1)C1CCCCC1
CC1(C)Cc2c(sc(NC(=O)C(=O)N3CCOCC3)c2C#N)CO1
Cc1ccccc1C(OCC(O)CN1CCCCC1CCO)c1ccccc1 (configuration not stated)
COc1ccccc1N1CCC(N2CCN(CC(C)(C)C)C(CCO)C2)CC1 (configuration not stated)
CC(C)N(C(=O)CN1CCN(S(=O)(=O)c2ccc(Br)s2)CC1)C(C)C
COc1ccc(C(CCNCc2ccccc2F)c2ccc(F)cc2)cc1 (configuration not stated)
C/C(=N/NC(=O)c1ccn(C)n1)c1ccncc1
Cc1cccc(C(=O)OC(C)CN2CCN(C)CC2)c1 (configuration not stated)
COc1ccc(N2CCN(S(=O)(=O)c3ccc4c(c3)NC(=O)C(C)C(=O)N4)CC2)cc1 (configuration not stated)
CCCN=C1NC(=O)C(CC(=O)NCCc2ccc(OC)c(OC)c2)S1 (configuration not stated)
CCN(C[C@H]1N[C@@](CC)(C(=O)OC)[C@H]2C(=O)N(Cc3ccccc3)C(=O)[C@@H]12)S(=O)(=O)c1ccccc1
Cc1nn(CC(=O)NCc2ccccn2)c(C)c1[N+](=O)[O-]
COC(=O)c1ccccc1N=Nc1c(C)[nH][nH]c1=O

B-score, active:
COc1cccc(COc2ccc(N(C)S(=O)(=O)c3ccccc3)cc2)c1 -13.2
Cc1cc(C)c(C#N)c(SCc2ccc3c(c2)OCO3)n1 -11.2
CCCCCC(O)c1cccc(OCc2ccc3ccccc3n2)c1 (configuration not stated) -9.81
Cc1cc(NC(=O)Nc2ccc(Cl)cc2)n(-c2ccccc2)n1 -10.7
O=C(Oc1ccc(Br)cc1C(=S)N1CCOCC1)c1cccc([N+](=O)[O-])c1 -11.4
COc1ccccc1N1CCN(c2ncnc3sc(C)c(-c4ccccc4)c23)CC1 -14.3
O=C(Cc1ccc(S(=O)(=O)N2CCOCC2)s1)Nc1ccc(Br)c(C(F)(F)F)c1 -9.72
CCCc1cc(C(=O)N2CCCC(CO)(CCCc3ccccc3)C2)n(C)n1 (configuration not stated) -9.3
CSCc1cc(N(C)C)nc(SCc2ccc(Cl)cc2Cl)n1 -9.62
CCN(CC(=O)Nc1ccc2c(c1)OCCO2)Cc1cc(=O)oc2cc(C)c(C)cc12 -8.72
Cc1nonc1C1CCCN1C(=O)c1cc(COc2cccc(C(F)(F)F)c2)on1 (configuration not stated) -9.02
CSc1nnc2c(n1)OC(c1ccsc1)N(C(C)=O)c1ccccc1-2 (configuration not stated) -9.55
